The values below come from PubChem BioAssay (NCI).

Molecules are shown by their SMILES. About 79,000 compounds went through this panel and 15% of them were active in at least one assay; those are over-represented in the sample as a whole. Values without a mark were called inactive. Activity calls are given as the source filed them. Rule as the data show it: active = growth inhibition above about 70%; inactive = the rest.

The nature of the first assay: NCI Yeast Anticancer Drug Screen. Data for the sgs1 mgt1 strain (AID 161).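 Also: 0% = growth of cultures given vehicle only.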 The conditions noted are these: S. cerevisiae sgs1 mgt1 strain, at 5.0 µM (retest, dose inferred, filed as 0.5), active compounds read high. In outline:
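Read-out: growth inhibition vs vehicle controls. Cells: mutant yeast strain deficient in DNA damage repair.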
As for `CNS(=O)(=O)c1ccccc1C=C(c1ccccc1)c1ccccc1`, the growth inhibition is 4%.

For `CC(C)c1cc(C(C)C)c(Cl)c(Cl)c1O` (tested in a mixture with another compound), the growth inhibition was 6%.

For the compound `Nc1cccc2cccnc12`, the growth inhibition is 18%.

Consider `C[n+]1c(/C=C/c2ccc(N3CCCC3)cc2)sc2ccccc21`, for which the growth inhibition is 95% (active).

Turning to `Nc1cn(C2OC(CC(c3ccccc3)(c3ccccc3)c3ccccc3)C(O)C2O)c(=O)[nH]c1=O` (stereo not drawn), the growth inhibition is 99% (active).

As to `c1ccc(Cn2nnc(-c3ccccc3)c2-c2ccccc2)cc1`, the growth inhibition is -6%.

As to `CCCCCC(CCCCC)OC(=O)CCN(CCCCC)CCCCC`, the growth inhibition is 14%.

Turning to `C=CCC1(OC(C)=O)CC2C(=O)C(=O)C(C1)N2OC(=O)c1ccccc1` (stereo not drawn), the growth inhibition was 22%.

In the case of `C=CS(=O)(=O)c1ccc([N+](=O)[O-])cc1`, the growth inhibition is 21%.

In the case of `Cc1ccc(S(=O)(=O)Oc2ccc(C(C)(C)C)cc2Cl)cc1`, the growth inhibition was 11%.

Regarding `O=C(CCl)N1CCN(C(c2ccccc2)c2ccccc2)CC1`, the growth inhibition is 9%.

Take `Oc1ccc2ccccc2c1.[Cu+2]`: the growth inhibition was -2%.

Take `NS(=O)(=O)c1ccc(NC(=O)Cc2nc3ccccc3s2)cc1`: the growth inhibition is 54%.

For the compound `O=C(COc1ccc(Cl)cc1)OCCO`, the growth inhibition was -3%.

With `NC(=Nc1ccccc1)SCc1ccc([N+](=O)[O-])cc1`, the growth inhibition is 13%.

Consider `N[C@@H]1CCCC[C@@H]1N.O=C([O-])CN(CP(=O)([O-])[O-])CP(=O)([O-])[O-].[Pt+2]`, for which the growth inhibition is 8%.

Take `C/C=C(\C)CC/C=C/CO[Si](C)(C)C(C)(C)C`: the growth inhibition was -13%.

With `CCOC(=O)c1cnc2cc3cccccc3n2c1=O`, the growth inhibition was 13%.

Take `C(=N\NC1=NCCN1)/c1ccc(-c2cn3cc(/C=N/NC4=NCCN4)ccc3n2)cc1`: the growth inhibition was 99% (active).

With `CC(CN(C)C)C(/C=C/c1ccc(F)cc1)=N\Nc1ccccc1` (stereo not drawn), the growth inhibition is -15%.

As to `O=C1C(Sc2ccc3ccccc3c2)=C(Sc2ccc3ccccc3c2)C(=O)c2ccccc21`, the growth inhibition is 36%.

`CC(O)c1cccnc1` (stereo not drawn): the growth inhibition was 4%.

In the case of `Cc1cccc2nc3nc(Cl)c(Cl)nc3n12`, the growth inhibition is 13%.

With `CSc1cc2c(cc1N)Cc1cc(F)ccc1-2`, the growth inhibition is 0%.

For the compound `CC(C)C1=CC23CCC4C(C)(C(=O)O)CCCC4(C)C2CC1c1c(O)ccc(O)c13` (stereo not drawn), the growth inhibition is 51%.

Regarding `C=CCNC(=S)N/N=C(\CCC)c1ccccn1`, the growth inhibition is 99% (active).

For the compound `C#CC(C)(C)OC(C)=O`, the growth inhibition was -1%.

With `Cc1cc(N2C(=O)CSC2=S)c([N+](=O)[O-])cc1C`, the growth inhibition was 64%.

As for `Cc1[nH]c(=O)[nH]c(=O)c1CN(C)Cc1cc(Cl)cc(Cl)c1O`, the growth inhibition was 0%.

In the case of `CCCCC(CC)C(O)C(=O)O` (stereo not drawn), the growth inhibition is 4%.

On to `CCOCCOc1ccc(OCCOCC)cc1`, for which the growth inhibition is -66%.

On to `O=C(O)c1ccc(C(=O)c2ccccc2C(=O)O)cc1`, for which the growth inhibition was -1%.

For `CCCCCCCCCCCCCCNC(=O)CCC(NC(=O)c1ccc(N(C)Cc2cnc3nc(N)nc(N)c3n2)cc1)C(=O)NCCCCCCCCCCCCCC` (stereo not drawn), the growth inhibition was 19%.

For the compound `C=C1C(=O)C23OC2C1CCC(=O)C1(C)CC[C@H](OC(C)=O)C(C)(C)[C@H]1CC3O` (stereo partly drawn), the growth inhibition was 92% (active).

In the case of `CCCCCCCCCCC(NC(C)=O)(C(=O)OCC)C(=O)OCC`, the growth inhibition was -3%.

For `ClC(Cl)(Cl)/C=C/c1cnc2ccccc2n1`, the growth inhibition was 1%.

Turning to `CCc1nc(N)nc(N)c1-c1ccc(N(C)Cc2ccccc2)c([N+](=O)[O-])c1`, the growth inhibition was 37%.

In the case of `O=C(COC(=O)C(c1ccccc1)c1ccccc1)c1ccc(Br)cc1`, the growth inhibition was 0%.

On to `OCCN1COc2cc3c(cc2C1)OCN(CCO)C3`, for which the growth inhibition is -1%.

The assay is the same for the next values; noted with them: S. cerevisiae sgs1 mgt1 strain, at 50.0 µM (retest, dose inferred, filed as 5.0), active compounds read high.
For the compound `CNS(=O)(=O)c1ccccc1C=C(c1ccccc1)c1ccccc1`, the growth inhibition is 93% (active).

As for `CC(C)c1cc(C(C)C)c(Cl)c(Cl)c1O` (tested in a mixture with another compound), the growth inhibition was 98% (active).

Take `Nc1cccc2cccnc12`: the growth inhibition was 48%.

`C[n+]1c(/C=C/c2ccc(N3CCCC3)cc2)sc2ccccc21`: the growth inhibition is 99% (active).

As for `Nc1cn(C2OC(CC(c3ccccc3)(c3ccccc3)c3ccccc3)C(O)C2O)c(=O)[nH]c1=O` (stereo not drawn), the growth inhibition was 99% (active).

Regarding `c1ccc(Cn2nnc(-c3ccccc3)c2-c2ccccc2)cc1`, the growth inhibition was 96% (active).

Turning to `CCCCCC(CCCCC)OC(=O)CCN(CCCCC)CCCCC`, the growth inhibition is 97% (active).

In the case of `C=CCC1(OC(C)=O)CC2C(=O)C(=O)C(C1)N2OC(=O)c1ccccc1` (stereo not drawn), the growth inhibition is 99% (active).

Take `C=CS(=O)(=O)c1ccc([N+](=O)[O-])cc1`: the growth inhibition was 98% (active).

Regarding `Cc1ccc(S(=O)(=O)Oc2ccc(C(C)(C)C)cc2Cl)cc1`, the growth inhibition was 3%.

In the case of `O=C(CCl)N1CCN(C(c2ccccc2)c2ccccc2)CC1`, the growth inhibition was 97% (active).

Turning to `Oc1ccc2ccccc2c1.[Cu+2]`, the growth inhibition is 6%.

For `NS(=O)(=O)c1ccc(NC(=O)Cc2nc3ccccc3s2)cc1`, the growth inhibition was 100% (active).

On to `O=C(COc1ccc(Cl)cc1)OCCO`, for which the growth inhibition was -1%.

As for `NC(=Nc1ccccc1)SCc1ccc([N+](=O)[O-])cc1`, the growth inhibition was 71% (active).

As for `N[C@@H]1CCCC[C@@H]1N.O=C([O-])CN(CP(=O)([O-])[O-])CP(=O)([O-])[O-].[Pt+2]`, the growth inhibition was 88% (active).

Take `C/C=C(\C)CC/C=C/CO[Si](C)(C)C(C)(C)C`: the growth inhibition was 13%.

Consider `CCOC(=O)c1cnc2cc3cccccc3n2c1=O`, for which the growth inhibition was 65%.

With `C(=N\NC1=NCCN1)/c1ccc(-c2cn3cc(/C=N/NC4=NCCN4)ccc3n2)cc1`, the growth inhibition is 100% (active).

As for `CC(CN(C)C)C(/C=C/c1ccc(F)cc1)=N\Nc1ccccc1` (stereo not drawn), the growth inhibition is 13%.

Consider `O=C1C(Sc2ccc3ccccc3c2)=C(Sc2ccc3ccccc3c2)C(=O)c2ccccc21`, for which the growth inhibition is 93% (active).

Regarding `CC(O)c1cccnc1` (stereo not drawn), the growth inhibition was -1%.

Consider `Cc1cccc2nc3nc(Cl)c(Cl)nc3n12`, for which the growth inhibition is 91% (active).

Take `CSc1cc2c(cc1N)Cc1cc(F)ccc1-2`: the growth inhibition was 85% (active).

For the compound `CC(C)C1=CC23CCC4C(C)(C(=O)O)CCCC4(C)C2CC1c1c(O)ccc(O)c13` (stereo not drawn), the growth inhibition is 99% (active).

Consider `C=CCNC(=S)N/N=C(\CCC)c1ccccn1`, for which the growth inhibition is 96% (active).

Regarding `C#CC(C)(C)OC(C)=O`, the growth inhibition was 5%.

For the compound `Cc1cc(N2C(=O)CSC2=S)c([N+](=O)[O-])cc1C`, the growth inhibition is 99% (active).

Turning to `Cc1[nH]c(=O)[nH]c(=O)c1CN(C)Cc1cc(Cl)cc(Cl)c1O`, the growth inhibition was 95% (active).

Regarding `CCCCC(CC)C(O)C(=O)O` (stereo not drawn), the growth inhibition was 4%.

Consider `CCOCCOc1ccc(OCCOCC)cc1`, for which the growth inhibition is -9%.

Consider `O=C(O)c1ccc(C(=O)c2ccccc2C(=O)O)cc1`, for which the growth inhibition is -1%.

Consider `CCCCCCCCCCCCCCNC(=O)CCC(NC(=O)c1ccc(N(C)Cc2cnc3nc(N)nc(N)c3n2)cc1)C(=O)NCCCCCCCCCCCCCC` (stereo not drawn), for which the growth inhibition is 93% (active).

With `C=C1C(=O)C23OC2C1CCC(=O)C1(C)CC[C@H](OC(C)=O)C(C)(C)[C@H]1CC3O` (stereo partly drawn), the growth inhibition is 42%.

`CCCCCCCCCCC(NC(C)=O)(C(=O)OCC)C(=O)OCC`: the growth inhibition was 99% (active).

With `ClC(Cl)(Cl)/C=C/c1cnc2ccccc2n1`, the growth inhibition was 99% (active).

For `CCc1nc(N)nc(N)c1-c1ccc(N(C)Cc2ccccc2)c([N+](=O)[O-])c1`, the growth inhibition was 37%.

Take `O=C(COC(=O)C(c1ccccc1)c1ccccc1)c1ccc(Br)cc1`: the growth inhibition was 35%.

Turning to `OCCN1COc2cc3c(cc2C1)OCN(CCO)C3`, the growth inhibition is 14%.
